Results on 37 compounds are retold here after PubChem BioAssay (NCATS).

SMILES strings stand for the structures. “And” between values parts separate entries of the source, which are not always exact repeats. Identical values can stand only once. Records with an inconclusive call do not appear. Some structures have more than one record in an assay (separate samples or runs), and their calls can disagree. The source made the active and inactive calls. Unless noted, the call rests on the fitted dose curve; in most records, active means well fitted curve in the direction sought with a large enough effect; inconclusive means small, poorly fitted or top-dose-only effect, or another doubt; inactive means no such curve, though single readings can be large; an effect the other way counts as inactive or inconclusive.

The target in experiment [1] is Nicotinamide N-methyltransferase (Homo sapiens) (UniProt P40261). As to the kind of experiment: Confirmatory Screen for Target Class Profiling of Small Molecule Inhibitors of Methyltransferases (AID 1745852). The conditions noted are these: MTase-Glo luminescence, SAH detection, recombinant enzyme; measured here: NNMT max response; stronger effect = lower value.
The target in experiment [2] is Phenylethanolamine N-methyltransferase (Homo sapiens) (UniProt P11086). The description is as above. The settings on record: MTase-Glo luminescence, SAH detection, recombinant enzyme; measured here: PNMT max response; stronger effect = lower value.
Experiment [3] deals with Metallo-beta-lactamase type 2 (Klebsiella pneumoniae) (UniProt C7C422). As to the kind of experiment: qHTS to identify inhibitors of the New Delhi Metallo-beta-lactamase (NDM): assay validation screen against the NCATS LOPAC Collection (AID 1794843).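 Further: nitrocefin turnover by NDM-1 measured as 485 nm absorbance at plateau; on the % scale 0 is the no-effect control and ±100 the full control effect.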 The settings on record: NDM-1 enzyme, nitrocefin hydrolysis, absorbance 485 nm; series mostly up to 38.4 µM. A digest of the protocol: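 NDM-1 at 2 nM final in 50 mM HEPES pH 7.0, 1 uM ZnSO4, 0.01% Tween20, preincubated with LOPAC compounds pinned in DMSO; 50 uM nitrocefin (stock) added. Hydrolysis read as absorbance at 485 nm in the plateau phase.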

Experiment [4] addresses Glutathione peroxidase 1 (Homo sapiens) (UniProt P07203). As to the kind of experiment: Primary qHTS Assay for Inhibitors of Recombinant Selenoprotein Glutathione Peroxidase 1 (GPX1) (AID 1845191). Further: nearly all actives have a fitted effect of over 65% in size. The conditions noted are these: recombinant GPX1, GR-coupled NADPH fluorescence, 15 min; series mostly up to 48.8 µM. The procedure, abridged:
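GR-coupled readout: NADPH consumption tracked by fluorescence, ex 340/em 450 nm, at t=0 and after 15 min at RT. Final mix 10 nM GPX1, 1 mM GSH, 0.5 mM CHP, 0.5 mM NADPH, 100 nM GR, 0.01% BSA, following 30 min enzyme–compound preincubation.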

The target of experiment [5] is Phospholipid hydroperoxide glutathione peroxidase GPX4 (Homo sapiens) (UniProt P36969). The experiment is described as follows: Primary qHTS Assay for Inhibitors of Recombinant Selenoprotein Glutathione Peroxidase 4 (GPX4) (AID 1845192). Further: nearly all actives have a fitted effect of over 65% in size. Further: potency means the concentration at half of the fitted maximal effect. The conditions noted are these: recombinant GPX4, GR-coupled NADPH fluorescence, 15 min; series mostly up to 50 µM. The procedure, abridged:
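Steps: GPX4 plus compound, 30 min RT; add GR/GSH/NADPH master mix; start with cumene hydroperoxide; read 340/450 nm fluorescence at 0 and 15 min. Finals were 200 nM GPX4, 1 mM GSH, 0.5 mM CHP, 0.5 mM NADPH, 100 nM GR.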

Experiment [6] in a line: NCATS anti-infectives library activity on HEK293 viability as a counter-qHTS vs the C. elegans viability qHTS (AID 1745854). Further: potency means the concentration at half of the fitted maximal effect. The conditions noted are these: HEK293 viability counter-screen; series mostly up to 41.8 µM. A digest of the protocol:
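CellTiter-Glo luminescence, read on a CCD imager, scored viability of HEK293 cells after 24 hr compound exposure at 37C. Library tested in several concentrations, 1:5 steps, up to 41.7 uM; digitonin served as control.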

Experiment [7] is described as follows: NCATS anti-infectives library activity on the primary C. elegans qHTS viability assay (AID 1745855; calls by dose curve; further: potency means the concentration at half of the fitted maximal effect). The settings on record: C. elegans worm area imaging, day 7. The procedure, abridged: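 Titration-based screen in worms: eggs hatched overnight in M9, L1 larvae fed TOP10 capsules in S medium with compound, incubated 21 °C for 7 days; fluorescent objects gated by size and intensity at days 0, 3 and 7.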

Experiment [8] addresses Luciferin 4-monooxygenase (Photinus pyralis) (UniProt P08659). As to the kind of experiment: Primary firefly luciferase (FLuc) qHTS assay for identification of artifact compounds. (AID 1845220).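 Further: plate controls were DMSO vehicle for no effect and no enzyme for full effect; nearly all actives have a fitted effect of over 60% in size.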 The settings on record: purified firefly luciferase, luminescence, 5 min; series mostly up to 54.1 µM. The procedure, abridged:
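Enzymatic FLuc inhibition assay: compounds pre-exposed to luciferin/ATP (10 uM each) for 15 min, then purified P. pyralis enzyme at 10 nM added. Read-out: luminescence at 5 min.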

A short description of experiment [9]: Primary fluorescence-based thiol-reactive (MSTI) qHTS assay for identification of artifact compounds. (AID 1845221).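 Further: thiol-reactive compounds lower the probe fluorescence signal; nearly all actives have a fitted effect of over 65% in size.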 The conditions noted are these: MSTI thiol-reactivity probe, 1 h; series mostly up to 53.8 µM. A digest of the protocol: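 Thiol-reactive compounds detected by quenching of 4 uM MSTI fluorescence (525/598 nm) after 1 h room-temperature dark incubation in PBS pH 7.4, 2% DMSO. qHTS titration; percent inhibition Hill-fitted against Acetyl-MSTI/MSTI controls.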

For experiment [10], the target named is Nuclear receptor subfamily 1 group I member 3 (Homo sapiens) (UniProt Q14994). The experiment is described as follows: Primary qHTS for antagonist of constitutive androstane receptor (CAR) against the NCATS DSHEA and TCM libraries (AID 1794836).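 Further: HepG2 cells stably expressing hCAR with CYP2B6 luciferase reporter stimulated by CITCO.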 The settings on record: CAR reporter cell assay, antagonist mode, luciferase; series mostly up to 40 µM. The procedure, abridged: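 HepG2-CYP2B6-hCAR cells, attached 5 h, given compounds plus CITCO agonist […], incubated 24 h at 37 C. Luciferase luminescence read, multiplexed with CellTiter-Fluor viability (Ex/Em 405/540 nm).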
Nuclear receptor subfamily 1 group I member 3 (Homo sapiens), sequence (Q14994 whole entry, looked up): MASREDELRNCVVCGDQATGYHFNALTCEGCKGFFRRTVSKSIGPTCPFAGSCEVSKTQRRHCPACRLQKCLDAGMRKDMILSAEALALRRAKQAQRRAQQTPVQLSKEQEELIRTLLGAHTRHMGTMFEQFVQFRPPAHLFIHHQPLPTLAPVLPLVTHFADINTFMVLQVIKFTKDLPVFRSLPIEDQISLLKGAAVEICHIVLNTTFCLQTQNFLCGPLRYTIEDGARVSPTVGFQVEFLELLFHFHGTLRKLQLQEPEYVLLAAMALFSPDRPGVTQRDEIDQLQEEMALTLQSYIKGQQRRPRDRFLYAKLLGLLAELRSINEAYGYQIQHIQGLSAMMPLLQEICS

Metallo-beta-lactamase type 2 (Klebsiella pneumoniae), sequence (C7C422 whole entry, looked up): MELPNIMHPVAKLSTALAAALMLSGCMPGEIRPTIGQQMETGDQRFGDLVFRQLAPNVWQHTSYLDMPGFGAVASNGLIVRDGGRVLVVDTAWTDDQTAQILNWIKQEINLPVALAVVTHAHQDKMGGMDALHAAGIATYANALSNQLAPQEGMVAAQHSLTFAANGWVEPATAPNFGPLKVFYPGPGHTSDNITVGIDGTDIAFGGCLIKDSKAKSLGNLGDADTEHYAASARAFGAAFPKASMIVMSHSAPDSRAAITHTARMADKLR
Nicotinamide N-methyltransferase (Homo sapiens), sequence (P40261 whole entry, looked up): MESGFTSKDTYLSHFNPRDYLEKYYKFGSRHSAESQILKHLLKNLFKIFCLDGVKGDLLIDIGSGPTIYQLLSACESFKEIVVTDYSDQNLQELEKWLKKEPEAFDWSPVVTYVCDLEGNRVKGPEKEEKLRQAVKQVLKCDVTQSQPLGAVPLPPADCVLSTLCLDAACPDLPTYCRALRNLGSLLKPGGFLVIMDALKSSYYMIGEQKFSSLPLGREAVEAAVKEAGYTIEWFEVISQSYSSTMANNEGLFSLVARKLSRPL
Glutathione peroxidase 1 (Homo sapiens), sequence (P07203 whole entry, looked up): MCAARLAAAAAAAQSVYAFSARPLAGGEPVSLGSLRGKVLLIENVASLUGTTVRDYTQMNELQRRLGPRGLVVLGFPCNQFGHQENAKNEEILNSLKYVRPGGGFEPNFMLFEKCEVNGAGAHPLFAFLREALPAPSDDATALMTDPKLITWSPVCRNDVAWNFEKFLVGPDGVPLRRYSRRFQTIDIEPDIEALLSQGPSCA
Phenylethanolamine N-methyltransferase (Homo sapiens), sequence (P11086 whole entry, looked up): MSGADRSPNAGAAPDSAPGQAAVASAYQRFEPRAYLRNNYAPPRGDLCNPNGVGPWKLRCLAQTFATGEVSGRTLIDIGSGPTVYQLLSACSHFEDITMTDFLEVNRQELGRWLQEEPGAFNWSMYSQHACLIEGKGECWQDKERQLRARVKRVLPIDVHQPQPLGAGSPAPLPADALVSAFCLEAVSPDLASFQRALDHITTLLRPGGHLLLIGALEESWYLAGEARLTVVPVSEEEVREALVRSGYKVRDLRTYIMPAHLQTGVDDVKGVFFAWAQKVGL
Phospholipid hydroperoxide glutathione peroxidase GPX4 (Homo sapiens), sequence (P36969 whole entry, looked up): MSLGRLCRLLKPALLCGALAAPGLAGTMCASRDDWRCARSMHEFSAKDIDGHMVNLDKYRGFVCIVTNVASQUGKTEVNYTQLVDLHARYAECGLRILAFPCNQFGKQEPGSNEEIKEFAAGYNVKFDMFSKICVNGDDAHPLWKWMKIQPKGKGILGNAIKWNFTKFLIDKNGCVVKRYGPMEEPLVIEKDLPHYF

`CNCCc1ccc(O)c(O)c1`: the activity is -0.877% in experiment [1] and 1.2% in [2]. In addition, the outcome in experiment [3] is “inactive”. The Potency entry in [4] and in [5] was “inactive” in each case.
`Oc1ccc2c3c1O[C@H]1c4[nH]c5c(c4C[C@@]4(O)[C@@H](C2)N(CC2CC2)CC[C@]314)C[C@@]1(O)[C@H]2Cc3ccc(O)c4c3[C@@]1(CCN2CC1CC1)[C@H]5O4`: the outcome in experiment [3] was “inactive”. The Potency entry in experiment [4] and in experiment [5] was “inactive” each time.
`O=C1CCCN1CC#CCN1CCCC1`: in experiment [3], the outcome is “inactive”. Also, the Potency result in [4] and in experiment [5] was “inactive” throughout.
For the compound `Cn1cnc(CCN)c1`, the activity in [1] was -8.03%; in [2], 3.1%. The outcome in experiment [3] is “inactive”. The Potency result in experiment [4] and in experiment [5] was “inactive” throughout.
`CC1=C(O)C(=O)C=C2C1=CC=C1[C@@]2(C)CC[C@@]2(C)[C@@H]3C[C@](C)(C(=O)O)CC[C@]3(C)CC[C@]12C`: the Potency is 7.94 µM (active) in [6] and 4.59 µM (active) in [7]. Further, the Potency result in experiment [4] was “inactive”.
As for `NCCc1c[nH]c2ccccc12`, the activity in [1] is -8.81%; in [2], -14.8%. Moreover, the outcome in experiment [3] is “inactive”. Moreover, the Potency entry in experiment [4] and in [5] was “inactive” throughout.
With `c1ccc2sc(C3(N4CCCCC4)CCCCC3)cc2c1`, the outcome in experiment [3] is “inactive”. Moreover, the Potency entry in experiment [4] and in experiment [5] was “inactive” throughout.
`CC[C@@]1(O)C(=O)OCc2c1cc1n(c2=O)Cc2cc3ccccc3nc2-1`: in [3], the outcome was “inactive”. Also, the Potency entry in [4] was “inactive”. The Potency entry in experiment [5] was “inactive and 9.04 µM (active)”.
Take `NC1CC1c1ccccc1` (stereo unspecified): the activity in experiment [1] was -6.32%; in [2], -14.4%. For the same compound, the outcome in [3] is “inactive”. Also, the Potency entry in experiment [4] and in experiment [5] was “inactive” in each case.
Consider `O=C1C=CC[C@@H]2[C@H]3CCCN4CCC[C@@H](CN12)[C@@H]34`, for which the Potency entry in [6], in experiment [4], in [5] and in [9] was “inactive” each time. In addition, in experiment [8], the outcome was “inactive”.
Regarding `c1ccc(C2(c3ccccc3)CC2C2=NCCN2)cc1` (stereo unspecified), the outcome in experiment [3] is “inactive”. For the same compound, the Potency entry in [4] and in [5] was “inactive” in each case.
As to `CCCN(CCC)[C@@H]1CCc2ccc(O)cc2C1`, the activity in experiment [1] is -6.47%; in [2], 6.74%. Besides, the outcome in [3] was “inactive”. Besides, the Potency result in experiment [4] and in [5] was “inactive” throughout.
Consider `C[C@@H](N)Cc1cnc[nH]1`, for which the activity in experiment [1] was -6.87%; in experiment [2], -2.06%. Also, in experiment [3], the outcome was “inactive”. In addition, the Potency result in experiment [4] and in [5] was “inactive” in each case.
Take `CNCCc1c[nH]c2ccc(O)cc12`: the activity in experiment [1] is -11.4%; in experiment [2] it was 0.784%. For the same compound, the Potency result in experiment [4] and in experiment [5] was “inactive” each time.
Turning to `CC(C)NC(C)Cc1ccc(I)cc1` (stereo unspecified), the activity in [1] is -9.49%; in [2], 2.34%. Moreover, the outcome in [3] was “inactive”. Further, the Potency entry in [4] and in experiment [5] was “inactive” each time.
`C[N+]1(C)C2CCC1CC(OC(=O)C(CO)c1ccccc1)C2` (stereo unspecified): in experiment [3], the outcome was “inactive”. Besides, the Potency result in experiment [4] and in [5] was “inactive” in each case.
Regarding `C=CCN1CC[C@]23CCCCC2[C@H]1Cc1ccc(O)cc13` (stereo partly specified), the outcome in [3] is “inactive”. The Potency entry in experiment [4] and in [5] was “inactive” throughout.
For the compound `CCCN(CCC)C1CCc2ccc(O)cc2C1` (stereo unspecified), in [3], the outcome was “inactive”. In addition, the Potency result in experiment [4] and in experiment [5] was “inactive” throughout.
Consider `CS(=N)(=O)CC[C@H](N)C(=O)O` (stereo partly specified), for which the outcome in [3] is “inactive”. For the same compound, the Potency entry in experiment [4] and in [5] was “inactive” throughout.
In the case of `CCCN1CCC[C@H](c2cccc(O)c2)C1`, the outcome in experiment [3] was “inactive”. Also, the Potency entry in experiment [4] and in [5] was “inactive” throughout.
In the case of `CN[C@@H]1C[C@@H](c2ccc(Cl)c(Cl)c2)c2ccccc21`, the outcome in experiment [3] is “inactive”. The Potency result in experiment [4] and in experiment [5] was “inactive” each time.
For the compound `O=S(=O)(F)Cc1ccccc1`, the Potency entry in experiment [6], in experiment [4] and in [5] was “inactive” each time.
For the compound `CCCCCC[C@H]1C(=O)O[C@H](C)[C@H](NC(=O)c2cccc(NC=O)c2O)C(=O)O[C@@H](C)[C@@H]1OC(=O)CC(C)C`, the Potency entry in experiment [6] and in [4] was “inactive” throughout. The Potency in experiment [7] was 7.27 µM (active).
Turning to `Cc1[nH]nc2ccc(-c3cncc(OC[C@@H](N)Cc4c[nH]c5ccccc45)c3)cc12`, the activity in experiment [1] was -70.5%; in experiment [2], -56.5%. Further, the Potency result in experiment [4], in experiment [5] and in [9] was “inactive” in each case. The outcome in experiment [8] was “inactive”.
As for `O=C(Oc1ccc([N+](=O)[O-])cc1)N1CCC(C(O)(c2ccc3c(c2)OCO3)c2ccc3c(c2)OCO3)CC1`, the Potency entry in experiment [6], in experiment [4], in experiment [5] and in [9] was “inactive” in each case. In addition, the outcome in experiment [8] is “inactive”.
As to `O=S(=O)(CC1CS1)c1ccc(Oc2ccccc2)cc1` (stereo unspecified), the Potency entry in experiment [6], in [4] and in [5] was “inactive” each time.
As to `CC1=C(C/C=C(\C)CCC[C@H](C)CCC[C@H](C)CCCC(C)C)C(=O)c2ccccc2C1=O`, the outcome in [10] is “inactive”.
For the compound `Cc1nccc2c1[nH]c1ccccc12`, the outcome in experiment [3] was “inactive”. The Potency entry in [4] is “inactive”.
For `NCc1cc(=O)[nH]o1`, in experiment [3], the outcome is “inactive”. Besides, the Potency entry in experiment [4] and in [5] was “inactive” throughout.
For `CCNC(=O)C[C@@H]1N=C(c2ccc(Cl)cc2)c2cc(OC)ccc2-n2c(C)nnc21`, the Potency result in experiment [6], in experiment [4], in experiment [5] and in experiment [9] was “inactive” throughout. The outcome in experiment [8] was “inactive”.
With `NC1CCc2cc(O)c(O)cc2C1` (stereo unspecified), the activity is -14.5% in experiment [1] and -22.8% in experiment [2]. The outcome in [3] was “inactive”. Further, the Potency result in experiment [4] and in experiment [5] was “inactive” each time.
`O=C(N[C@H]1CN2CCC1CC2)c1ccc(Cl)cc1`: in [9], the Potency result was “inactive”.
Still for that read-out and setting: under `S=C(NC1CCCCC1)N1CCC(c2cnc[nH]2)CC1` stands “inactive”.
For the compound `CCC(=O)O[C@@H]1C=C2CCC3C(CCC4(C)C3CC[C@@H]4OC(=O)CC)C2CC1` (stereo partly specified), the Potency result in [4] and in experiment [5] was “inactive” in each case.
With `CCCC[N+]1(C)[C@H]2CC(OC(=O)[C@H](CO)c3ccccc3)C[C@H]1[C@H]1O[C@H]12` (stereo partly specified), the Potency result in experiment [4] and in [5] was “inactive” throughout.
Turning to `CCOP(=O)(OCC)C(C)NC(=O)N(CCCl)N=O` (stereo unspecified), the Potency entry in experiment [4] and in experiment [5] was “inactive” throughout.
Consider `O=[N+]([O-])c1ccc([As](=O)(O)O)cc1`, for which the Potency entry in experiment [4] and in experiment [5] was “inactive” in each case.
